Measurements: paper PMC7862700, “An all-to-all approach to the identification of sequence-specific readers for epigenetic DNA modifications on cytosine”

Assays:
Assay in all cases: DAPPL (digital affinity profiling via proximity ligation, sequencing); 10 mM Tris-HCl pH 7.5, 50 mM NaCl, 1 mM DTT, 4% glycerol, room temperature, 30 min; GST-TFs on glutathione beads, 16-mer random dsDNA library, 0.1% formaldehyde crosslink after washing; high values mean tight binding
FEV = target: T1, FEV (Homo sapiens, UniProt Q99581 1-238); details: protein: recombinant; tags: N-terminal GST; dsDNA, one strand shown
T1 sequence: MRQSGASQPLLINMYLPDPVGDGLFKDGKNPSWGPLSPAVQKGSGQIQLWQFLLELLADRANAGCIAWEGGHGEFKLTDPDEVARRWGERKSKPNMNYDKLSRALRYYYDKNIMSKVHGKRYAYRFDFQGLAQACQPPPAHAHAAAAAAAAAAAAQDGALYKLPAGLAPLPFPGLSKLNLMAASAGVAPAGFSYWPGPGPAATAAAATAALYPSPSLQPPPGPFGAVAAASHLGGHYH
In short: (§1)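 A tag-only sample was pooled with DNA-barcoded human transcription factors that had been expressed in yeast as GST fusions and captured on glutathione beads. The pools were incubated for 30 min at room temperature with 200 nmole of a random double-stranded 16-mer DNA library in Tris/NaCl/DTT/glycerol buffer, then washed, crosslinked with 0.1% formaldehyde, proximity-ligated (BsaI/T4 ligase, 1 h, 37 °C), PCR-amplified and sequenced on an Illumina NextSeq500. Binding signal is each hexamer's read frequency for a factor divided by its frequency for the tag-only sample.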

ETV5 = ETV5 (Homo sapiens, UniProt P41161 1-510); details: protein: recombinant; tags: N-terminal GST; dsDNA, one strand shown
In short: as §1

HSF1 = HSF1 (Homo sapiens, UniProt Q00613 1-529); details: protein: recombinant; tags: N-terminal GST; chain copies: 3; dsDNA, one strand shown
In short: as §1

SPIC = target: T2, SPIC (Homo sapiens, UniProt Q8N5J4 1-248); details: protein: recombinant; tags: N-terminal GST; dsDNA, one strand shown
T2 sequence: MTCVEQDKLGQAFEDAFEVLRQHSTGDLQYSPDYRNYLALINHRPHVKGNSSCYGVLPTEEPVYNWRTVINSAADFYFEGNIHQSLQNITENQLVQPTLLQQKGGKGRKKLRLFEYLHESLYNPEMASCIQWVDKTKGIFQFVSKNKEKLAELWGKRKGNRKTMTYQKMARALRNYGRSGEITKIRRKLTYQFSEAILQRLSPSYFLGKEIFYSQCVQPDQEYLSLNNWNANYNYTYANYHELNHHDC
In short: as §1

ELF4 = ELF4 (Homo sapiens, UniProt Q99607 1-663); details: protein: recombinant; tags: N-terminal GST; dsDNA, one strand shown
In short: as §1

ELK4 = target: T3, ELK4 (Homo sapiens, UniProt P28324-2 1-405); details: protein: recombinant; tags: N-terminal GST; dsDNA, one strand shown
T3 sequence: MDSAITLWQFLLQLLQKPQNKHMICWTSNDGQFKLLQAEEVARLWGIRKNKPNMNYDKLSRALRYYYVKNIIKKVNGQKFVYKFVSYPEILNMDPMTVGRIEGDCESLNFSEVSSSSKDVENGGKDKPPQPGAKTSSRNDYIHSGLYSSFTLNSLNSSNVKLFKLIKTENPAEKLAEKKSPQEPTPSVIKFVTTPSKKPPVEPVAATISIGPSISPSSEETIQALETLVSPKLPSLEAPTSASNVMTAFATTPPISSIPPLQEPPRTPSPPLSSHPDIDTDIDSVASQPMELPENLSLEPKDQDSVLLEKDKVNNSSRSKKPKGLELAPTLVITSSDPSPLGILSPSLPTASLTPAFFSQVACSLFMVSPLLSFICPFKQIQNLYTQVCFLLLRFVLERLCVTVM
In short: as §1

ETV2 = target: T4, ETV2 (Homo sapiens, UniProt O00321 1-342); details: protein: recombinant; tags: N-terminal GST; dsDNA, one strand shown
T4 sequence: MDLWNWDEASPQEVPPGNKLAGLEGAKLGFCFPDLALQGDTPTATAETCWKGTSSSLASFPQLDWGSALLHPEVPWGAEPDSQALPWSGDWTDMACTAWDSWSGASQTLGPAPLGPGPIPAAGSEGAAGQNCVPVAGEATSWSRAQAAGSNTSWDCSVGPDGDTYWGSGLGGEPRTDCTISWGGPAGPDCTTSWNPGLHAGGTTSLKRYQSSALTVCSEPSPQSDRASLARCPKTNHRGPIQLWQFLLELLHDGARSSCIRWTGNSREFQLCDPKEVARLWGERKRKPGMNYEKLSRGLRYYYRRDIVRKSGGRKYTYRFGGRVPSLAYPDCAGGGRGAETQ
In short: as §1

ELF3 = target: T5, ELF3 (Homo sapiens, UniProt P78545 1-371); details: protein: recombinant; tags: N-terminal GST; dsDNA, one strand shown
T5 sequence: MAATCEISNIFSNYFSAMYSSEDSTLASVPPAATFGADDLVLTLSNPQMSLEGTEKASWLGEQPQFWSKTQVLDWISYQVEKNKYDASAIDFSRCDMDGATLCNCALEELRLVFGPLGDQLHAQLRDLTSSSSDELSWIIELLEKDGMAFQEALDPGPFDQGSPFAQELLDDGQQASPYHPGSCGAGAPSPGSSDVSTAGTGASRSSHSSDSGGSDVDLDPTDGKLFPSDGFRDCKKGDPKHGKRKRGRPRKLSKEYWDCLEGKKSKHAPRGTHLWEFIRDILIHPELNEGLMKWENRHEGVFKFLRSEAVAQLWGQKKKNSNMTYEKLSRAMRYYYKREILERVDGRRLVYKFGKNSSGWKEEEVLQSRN
In short: as §1

CRX = CRX (Homo sapiens, UniProt O43186 1-299); details: protein: recombinant; tags: N-terminal GST; dsDNA, one strand shown
In short: as §1

ETV1 = ETV1 (Homo sapiens, UniProt P50549 1-477); details: protein: recombinant; tags: N-terminal GST; dsDNA, one strand shown
In short: as §1

HSF1, sequence (Q00613 whole entry): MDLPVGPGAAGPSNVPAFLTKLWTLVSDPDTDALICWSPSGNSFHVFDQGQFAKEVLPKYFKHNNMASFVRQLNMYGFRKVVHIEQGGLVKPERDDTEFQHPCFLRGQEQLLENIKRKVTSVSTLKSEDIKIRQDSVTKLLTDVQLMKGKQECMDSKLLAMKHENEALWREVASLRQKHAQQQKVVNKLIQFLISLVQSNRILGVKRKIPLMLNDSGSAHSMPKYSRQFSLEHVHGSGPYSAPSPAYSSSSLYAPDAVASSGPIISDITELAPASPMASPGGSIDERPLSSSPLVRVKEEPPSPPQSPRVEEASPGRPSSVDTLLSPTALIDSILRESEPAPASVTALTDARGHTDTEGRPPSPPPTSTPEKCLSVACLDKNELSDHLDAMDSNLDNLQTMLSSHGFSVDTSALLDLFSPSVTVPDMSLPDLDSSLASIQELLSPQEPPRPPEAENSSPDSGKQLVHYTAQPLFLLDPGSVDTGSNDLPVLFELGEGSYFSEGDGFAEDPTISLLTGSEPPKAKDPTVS
ETV5, sequence (P41161 whole entry): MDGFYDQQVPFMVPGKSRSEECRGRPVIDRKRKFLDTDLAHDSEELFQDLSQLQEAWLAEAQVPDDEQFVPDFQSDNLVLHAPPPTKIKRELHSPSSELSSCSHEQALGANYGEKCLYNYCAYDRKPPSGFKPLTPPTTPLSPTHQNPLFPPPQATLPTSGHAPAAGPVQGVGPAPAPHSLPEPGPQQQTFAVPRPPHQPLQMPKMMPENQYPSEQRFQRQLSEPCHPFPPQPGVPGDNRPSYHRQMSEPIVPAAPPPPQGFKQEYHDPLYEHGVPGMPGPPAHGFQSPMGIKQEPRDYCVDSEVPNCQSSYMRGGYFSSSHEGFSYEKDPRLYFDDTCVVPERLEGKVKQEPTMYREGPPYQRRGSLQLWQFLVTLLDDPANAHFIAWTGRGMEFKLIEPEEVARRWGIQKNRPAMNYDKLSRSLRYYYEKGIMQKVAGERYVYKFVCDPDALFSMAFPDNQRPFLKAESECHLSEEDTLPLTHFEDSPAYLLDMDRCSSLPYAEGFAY
ELF4, sequence (Q99607 whole entry): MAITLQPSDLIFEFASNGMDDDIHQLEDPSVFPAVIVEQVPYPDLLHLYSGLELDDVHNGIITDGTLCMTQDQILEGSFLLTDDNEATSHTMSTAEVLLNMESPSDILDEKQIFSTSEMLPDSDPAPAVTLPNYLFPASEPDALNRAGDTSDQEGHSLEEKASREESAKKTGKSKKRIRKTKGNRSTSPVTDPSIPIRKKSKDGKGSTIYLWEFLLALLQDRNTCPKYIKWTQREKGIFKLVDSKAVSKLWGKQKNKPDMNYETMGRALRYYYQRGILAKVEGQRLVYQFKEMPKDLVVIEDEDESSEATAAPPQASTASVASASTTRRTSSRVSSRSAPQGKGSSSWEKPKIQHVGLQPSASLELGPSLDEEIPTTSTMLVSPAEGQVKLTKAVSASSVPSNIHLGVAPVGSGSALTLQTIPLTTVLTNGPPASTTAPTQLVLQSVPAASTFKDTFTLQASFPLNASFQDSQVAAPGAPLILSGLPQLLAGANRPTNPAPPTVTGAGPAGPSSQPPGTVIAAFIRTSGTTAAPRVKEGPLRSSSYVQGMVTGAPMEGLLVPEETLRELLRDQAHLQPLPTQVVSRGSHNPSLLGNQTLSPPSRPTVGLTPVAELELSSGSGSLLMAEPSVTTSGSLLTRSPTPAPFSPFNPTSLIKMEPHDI
CRX, sequence (O43186 whole entry): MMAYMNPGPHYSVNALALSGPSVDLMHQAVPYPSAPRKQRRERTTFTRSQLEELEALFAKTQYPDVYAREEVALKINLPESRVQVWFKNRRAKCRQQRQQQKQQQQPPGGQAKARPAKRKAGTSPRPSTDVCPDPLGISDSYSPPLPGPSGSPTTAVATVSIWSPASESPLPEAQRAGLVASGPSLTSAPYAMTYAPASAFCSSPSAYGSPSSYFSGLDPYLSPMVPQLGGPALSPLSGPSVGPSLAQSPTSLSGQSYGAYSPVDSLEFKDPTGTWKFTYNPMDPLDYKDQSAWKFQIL
ETV1, sequence (P50549 whole entry): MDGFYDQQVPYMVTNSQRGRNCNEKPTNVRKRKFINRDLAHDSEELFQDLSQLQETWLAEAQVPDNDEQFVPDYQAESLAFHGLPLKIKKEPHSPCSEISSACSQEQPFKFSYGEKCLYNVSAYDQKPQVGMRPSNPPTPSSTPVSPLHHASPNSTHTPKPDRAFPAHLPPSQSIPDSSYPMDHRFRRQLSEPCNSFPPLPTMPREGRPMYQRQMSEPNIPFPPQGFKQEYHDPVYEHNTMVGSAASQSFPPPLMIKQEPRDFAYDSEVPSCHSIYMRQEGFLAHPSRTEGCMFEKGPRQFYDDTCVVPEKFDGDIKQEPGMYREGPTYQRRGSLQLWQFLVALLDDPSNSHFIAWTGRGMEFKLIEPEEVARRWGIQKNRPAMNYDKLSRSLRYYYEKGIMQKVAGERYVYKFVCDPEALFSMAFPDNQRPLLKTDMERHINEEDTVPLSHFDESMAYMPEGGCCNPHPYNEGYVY

Row | Sequence | binding signal (FEV) | binding signal (ETV5) | binding signal (HSF1) | binding signal (SPIC) | binding signal (ELF4) | binding signal (ELK4) | binding signal (ETV2) | binding signal (ELF3) | binding signal (CRX) | binding signal (ETV1)
1 | ATTGCC | 1.25 fold enrichment (6-mer frequency, TF over GST control) | 1.28 fold enrichment (6-mer frequency, TF over GST control) | 1.09 fold enrichment (6-mer frequency, TF over GST control) | 1.29 fold enrichment (6-mer frequency, TF over GST control) | 1.3 fold enrichment (6-mer frequency, TF over GST control) | 1.14 fold enrichment (6-mer frequency, TF over GST control) | 1.12 fold enrichment (6-mer frequency, TF over GST control) | 1.24 fold enrichment (6-mer frequency, TF over GST control) | 1.09 fold enrichment (6-mer frequency, TF over GST control) | 1.2 fold enrichment (6-mer frequency, TF over GST control)
2 | TGGGTT |  | 1.06 fold enrichment (6-mer frequency, TF over GST control) | 1.03 fold enrichment (6-mer frequency, TF over GST control) | 1.07 fold enrichment (6-mer frequency, TF over GST control) | 1.09 fold enrichment (6-mer frequency, TF over GST control) | 1.03 fold enrichment (6-mer frequency, TF over GST control) | 1.08 fold enrichment (6-mer frequency, TF over GST control) | 1.11 fold enrichment (6-mer frequency, TF over GST control) |  | 
3 | CCTTTG | 1.31 fold enrichment (6-mer frequency, TF over GST control) | 1.3 fold enrichment (6-mer frequency, TF over GST control) | 1.21 fold enrichment (6-mer frequency, TF over GST control) | 1.38 fold enrichment (6-mer frequency, TF over GST control) | 1.36 fold enrichment (6-mer frequency, TF over GST control) | 1.19 fold enrichment (6-mer frequency, TF over GST control) | 1.24 fold enrichment (6-mer frequency, TF over GST control) | 1.27 fold enrichment (6-mer frequency, TF over GST control) | 1.09 fold enrichment (6-mer frequency, TF over GST control) | 1.42 fold enrichment (6-mer frequency, TF over GST control)
4 | TAGGGT | 1.07 fold enrichment (6-mer frequency, TF over GST control) | 1.08 fold enrichment (6-mer frequency, TF over GST control) | 1.06 fold enrichment (6-mer frequency, TF over GST control) | 1.11 fold enrichment (6-mer frequency, TF over GST control) | 1.09 fold enrichment (6-mer frequency, TF over GST control) | 1.22 fold enrichment (6-mer frequency, TF over GST control) | 1.16 fold enrichment (6-mer frequency, TF over GST control) | 1.1 fold enrichment (6-mer frequency, TF over GST control) | 1.2 fold enrichment (6-mer frequency, TF over GST control) | 1.01 fold enrichment (6-mer frequency, TF over GST control)
5 | TCTATG | 1.06 fold enrichment (6-mer frequency, TF over GST control) | 1.1 fold enrichment (6-mer frequency, TF over GST control) | 1.16 fold enrichment (6-mer frequency, TF over GST control) | 1.11 fold enrichment (6-mer frequency, TF over GST control) | 1.14 fold enrichment (6-mer frequency, TF over GST control) | 1.16 fold enrichment (6-mer frequency, TF over GST control) | 1.25 fold enrichment (6-mer frequency, TF over GST control) | 1.1 fold enrichment (6-mer frequency, TF over GST control) | 1.11 fold enrichment (6-mer frequency, TF over GST control) | 1.1 fold enrichment (6-mer frequency, TF over GST control)
6 | AAGTTT | 1.35 fold enrichment (6-mer frequency, TF over GST control) | 1.37 fold enrichment (6-mer frequency, TF over GST control) | 1.5 fold enrichment (6-mer frequency, TF over GST control) | 1.29 fold enrichment (6-mer frequency, TF over GST control) | 1.39 fold enrichment (6-mer frequency, TF over GST control) | 1.27 fold enrichment (6-mer frequency, TF over GST control) | 1.44 fold enrichment (6-mer frequency, TF over GST control) | 1.35 fold enrichment (6-mer frequency, TF over GST control) | 1.38 fold enrichment (6-mer frequency, TF over GST control) | 1.51 fold enrichment (6-mer frequency, TF over GST control)
7 | TGATCA |  | 1.02 fold enrichment (6-mer frequency, TF over GST control) | 1.08 fold enrichment (6-mer frequency, TF over GST control) | 1.16 fold enrichment (6-mer frequency, TF over GST control) | 1.1 fold enrichment (6-mer frequency, TF over GST control) | 1.02 fold enrichment (6-mer frequency, TF over GST control) | 1.1 fold enrichment (6-mer frequency, TF over GST control) | 1.03 fold enrichment (6-mer frequency, TF over GST control) | 1.18 fold enrichment (6-mer frequency, TF over GST control) | 
8 | ATTCCA | 1.07 fold enrichment (6-mer frequency, TF over GST control) | 1.18 fold enrichment (6-mer frequency, TF over GST control) | 2.28 fold enrichment (6-mer frequency, TF over GST control) | 1.14 fold enrichment (6-mer frequency, TF over GST control) | 1.25 fold enrichment (6-mer frequency, TF over GST control) | 1.19 fold enrichment (6-mer frequency, TF over GST control) | 1.25 fold enrichment (6-mer frequency, TF over GST control) | 1.04 fold enrichment (6-mer frequency, TF over GST control) | 1.58 fold enrichment (6-mer frequency, TF over GST control) | 1.11 fold enrichment (6-mer frequency, TF over GST control)
